This note sets out measurements from PubChem BioAssay.

The nature of assay [1]: compounds binding Alexa647 anti-His antibody – biochemical, small-molecule microarray, 635 nm fluorescence, artefact control for SMM control protein annotation, primary screen (AID 1128).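 Note: score merges feature fluorescence with signal-to-noise for each printed compound spot.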 The note with it: higher = more signal.
The test system of assay [2] is Human papillomavirus type 1a E7 protein (residues 1-88). Briefly: HPV1a E7 small-molecule binders, primary screen, biochemical, small-molecule microarray, residues 1-88, 635 nm (AID 1129). The note with it: small-molecule microarray binding, fluorescence 635 nm; higher = more signal.
In assay [3] the target is Focal adhesion kinase 1 (Homo sapiens) (UniProt Q05397). The assay is described as follows: PTK2 protein binding on printed compound slides – biochemical, small-molecule microarray, 635/667 nm fluorescence, BSA, DTT, primary screen (AID 1130).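 Note: composite of spot emission at 667 nm and signal to noise over triplicate slides.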 To be noted: 635 nm fluorescence, higher = more signal.
Assay [4] relates to Fibrinogen (Alexa647-labelled). Briefly: Alexa647-fibrinogen binding to printed small molecules – biochemical, small-molecule microarray, 635/667 nm fluorescence, artefact control for SMM control-protein annotation, profiling panel (AID 1131).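 Note: z-score merges 667 nm fluorescence with per-spot signal-to-noise over triplicate slides.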 To be noted: fibrinogen-A647 binding fluorescence, higher = more signal.
Assay [5] concerns the target Follistatin (Homo sapiens) (UniProt P19883). The assay is described as follows: FST protein binding to printed compounds – biochemical, small-molecule microarray, 635/667 nm fluorescence, primary screen (AID 1132). To be noted: 635 nm fluorescence, higher = more signal.
In assay [6] the target is Fibroblast growth factor 2 (Homo sapiens) (UniProt P09038). Briefly: basic fibroblast growth factor binding to printed compounds – biochemical, small-molecule microarray, 635/667 nm fluorescence, primary screen (AID 1133). The note with it: FGF2, fluorescence 635/667, higher = more signal.
The nature of assay [7]: JC-1 mitochondrial potential readout, lung cancer cells – cell-based, A549, JC-1 fluorescence, basal, 24 h, 100 nL, profiling panel (AID 1138).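 Note: A549 lung adenocarcinoma cells under basal conditions with no added stimulus; test concentration not given here.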 To be noted: higher = more signal.
Another assay has as its system Lefty1. Briefly: Lefty1 protein binding to printed compounds – biochemical, small-molecule microarray, 635/667 nm fluorescence, primary screen (AID 1139). To be noted: fluorescence 635/667, higher = more signal.
Assay [8] has as its system wheat germ agglutinin (Triticum aestivum), Alexa647-labelled. The assay is described as follows: Alexa647-WGA lectin binding to printed small molecules – biochemical, small-molecule microarray, 635/667 nm fluorescence, artefact control for SMM control-protein annotation, profiling panel (AID 1140).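 Note: score merges 667 nm feature emission with signal to noise over triplicate slides.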 The note with it: WGA-A647 binding, 635 nm fluorescence, higher = more signal.

The target in assay [9] is Luciferin 4-monooxygenase (Photinus pyralis) (UniProt P08659). Briefly: inhibition of purified Photinus pyralis luciferase – biochemical, luminescence, purified enzyme, 2006 set, primary screen (AID 1141).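 Note: cell-free assay with purified firefly luciferase at 100 ng per well in PBS; test concentration not given here.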 To be noted: purified firefly luciferase, SteadyGlo luminescence, 30 min; higher = more signal, called active from +8 up or from −8 down.
Assay [10] concerns Wnt5a (protein binding on small-molecule microarray). Briefly: small molecules binding Wnt5a protein – biophysical, small-molecule microarray, 635/667 nm fluorescence, primary screen (AID 1142).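 Note: fluorescence read at 667 nm with signal to noise per printed feature.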 The note with it: 635 nm fluorescence, higher = more signal.
Assay [11] in a line: ATP-based viability of Huh7 replicon cells – cell-based, CellTiter-Glo luminescence, basal, 48 h, cytotoxicity control for HCV replication inhibitor project, primary screen (AID 1143).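 Note: Huh7 hepatoma cells carrying a hepatitis C replication reporter with no stimulus; test concentration not given here.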 The note with it: higher = more signal, called active from +8 up or from −8 down. A general note: In antiviral work, replicon cells carry a viral genome segment that copies itself.
Assay [12] is described as follows: Pseudomonas biofilm growth suppression – PAO1 strain, BacTiter-Glo luminescence, LB-PBS, primary screen (AID 1144). The note with it: P. aeruginosa PAO1 biofilm, 12 h, higher = more signal.
The nature of assay [13]: basal CRE-LacZ reporter activity in PC12 – cell-based, unstimulated, primary screen (AID 1145). To be noted: no forskolin, luminescence, 4.5 h, higher = more signal, called active from +8 up or from −8 down.
Assay [14] can be described thus: forskolin-driven CRE-LacZ activity in PC12 – cell-based, CRE-LacZ reporter, forskolin-stimulated, primary screen (AID 1146).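 Note: PC12 cells with 6xCRE LacZ reporter stimulated by forskolin 10 µM; beta-galactosidase reporter signal reflecting CREB driven transcription.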 The note with it: luminescence, 4.5 h, higher = more signal, called active from +8 up or from −8 down.
Assay [15] addresses Streptavidin (Streptomyces avidinii) (UniProt P22629). The assay is described as follows: compounds binding control protein streptavidin – biophysical, small-molecule microarray, 635/667 nm fluorescence, artefact control for SMM compound annotation, primary screen (AID 1147).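 Note: signal reflects streptavidin binding to arrayed compounds as a control protein.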 The note with it: higher = more signal.
Assay [16] is described as follows: probe aInhba binding on compound microarray – biochemical, small-molecule microarray, 635/667 nm fluorescence, primary screen (AID 1148).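 Note: score merges 667nm spot fluorescence with signal-to-noise for antibody binding to printed compounds.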 The note with it: higher = more signal.
Assay [17] has as its target Torsin-1A (Homo sapiens) (UniProt O14656). Briefly: TOR1A wild-type binding on microarray – cell lysate, small-molecule microarray, lysate, 635/667 nm, primary screen (AID 1149). To be noted: COS7 hTOR1A-WT lysate, 635 nm fluorescence, higher = more signal.
For assay [18] the target is unchanged. The assay is described as follows: torsin A mutant lysate binding on microarrays – cell lysate, small-molecule microarray, COS7 lysate, 635/667 nm fluorescence, primary screen (AID 1150).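 Note: score pools 667 nm emission and signal to noise measuring lysate protein binding.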 The note with it: COS7 hTOR1A mutant lysate, 635 nm fluorescence, higher = more signal.
Assay [19] concerns Sonic hedgehog protein (Shh). The assay is described as follows: Sonic hedgehog microarray binding compounds – biochemical, small-molecule microarray, 635/667 nm fluorescence, primary screen (AID 1151).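 Note: Shh protein binding to compounds spotted on small-molecule microarray slides; score combines spot fluorescence intensity with signal-to-noise across triplicate slides.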 The note with it: 635 nm fluorescence, higher = more signal.

Molecules are shown by their SMILES. Calls of active or inactive are those of the source. Unless noted, the rule behind the calls is not given here.

Fibroblast growth factor 2 (Homo sapiens), sequence (P09038 whole entry, looked up): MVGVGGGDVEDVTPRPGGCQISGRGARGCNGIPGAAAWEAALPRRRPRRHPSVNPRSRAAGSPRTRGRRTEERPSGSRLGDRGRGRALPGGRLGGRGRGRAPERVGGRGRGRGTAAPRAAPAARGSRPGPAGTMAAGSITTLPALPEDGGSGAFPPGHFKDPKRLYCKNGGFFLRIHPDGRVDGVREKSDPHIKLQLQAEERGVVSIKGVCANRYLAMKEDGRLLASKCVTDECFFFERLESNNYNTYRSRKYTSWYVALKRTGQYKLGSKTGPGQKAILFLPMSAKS
Luciferin 4-monooxygenase (Photinus pyralis), sequence (P08659 whole entry, looked up): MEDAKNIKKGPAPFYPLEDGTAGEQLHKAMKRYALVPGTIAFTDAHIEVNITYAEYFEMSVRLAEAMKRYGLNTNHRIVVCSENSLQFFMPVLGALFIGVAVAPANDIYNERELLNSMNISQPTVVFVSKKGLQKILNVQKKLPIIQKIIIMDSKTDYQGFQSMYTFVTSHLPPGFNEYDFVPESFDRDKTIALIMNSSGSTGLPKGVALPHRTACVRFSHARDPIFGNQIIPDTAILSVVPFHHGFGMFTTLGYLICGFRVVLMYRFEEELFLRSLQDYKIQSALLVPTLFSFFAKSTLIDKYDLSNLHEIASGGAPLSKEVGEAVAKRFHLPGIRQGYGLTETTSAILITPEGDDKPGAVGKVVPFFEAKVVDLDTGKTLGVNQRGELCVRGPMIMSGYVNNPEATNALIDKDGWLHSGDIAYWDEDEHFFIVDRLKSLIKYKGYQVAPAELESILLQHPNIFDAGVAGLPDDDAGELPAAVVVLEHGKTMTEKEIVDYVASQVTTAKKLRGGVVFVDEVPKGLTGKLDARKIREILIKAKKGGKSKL
Torsin-1A (Homo sapiens), sequence (O14656 whole entry, looked up): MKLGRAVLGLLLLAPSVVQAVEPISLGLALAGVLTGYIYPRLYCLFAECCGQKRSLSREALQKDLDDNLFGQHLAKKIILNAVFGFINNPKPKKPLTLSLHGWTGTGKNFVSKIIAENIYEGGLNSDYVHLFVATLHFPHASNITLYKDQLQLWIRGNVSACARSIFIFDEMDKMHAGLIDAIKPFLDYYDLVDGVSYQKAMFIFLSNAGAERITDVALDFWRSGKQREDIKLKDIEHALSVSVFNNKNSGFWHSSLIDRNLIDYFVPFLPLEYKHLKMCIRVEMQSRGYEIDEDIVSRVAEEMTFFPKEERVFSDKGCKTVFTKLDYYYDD
Streptavidin (Streptomyces avidinii), sequence (P22629 whole entry, looked up): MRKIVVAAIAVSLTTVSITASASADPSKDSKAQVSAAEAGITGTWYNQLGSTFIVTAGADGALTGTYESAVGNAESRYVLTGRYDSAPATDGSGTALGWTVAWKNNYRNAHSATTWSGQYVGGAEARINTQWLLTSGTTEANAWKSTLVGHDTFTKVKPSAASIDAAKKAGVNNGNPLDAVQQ
Focal adhesion kinase 1 (Homo sapiens), sequence (Q05397 whole entry, looked up): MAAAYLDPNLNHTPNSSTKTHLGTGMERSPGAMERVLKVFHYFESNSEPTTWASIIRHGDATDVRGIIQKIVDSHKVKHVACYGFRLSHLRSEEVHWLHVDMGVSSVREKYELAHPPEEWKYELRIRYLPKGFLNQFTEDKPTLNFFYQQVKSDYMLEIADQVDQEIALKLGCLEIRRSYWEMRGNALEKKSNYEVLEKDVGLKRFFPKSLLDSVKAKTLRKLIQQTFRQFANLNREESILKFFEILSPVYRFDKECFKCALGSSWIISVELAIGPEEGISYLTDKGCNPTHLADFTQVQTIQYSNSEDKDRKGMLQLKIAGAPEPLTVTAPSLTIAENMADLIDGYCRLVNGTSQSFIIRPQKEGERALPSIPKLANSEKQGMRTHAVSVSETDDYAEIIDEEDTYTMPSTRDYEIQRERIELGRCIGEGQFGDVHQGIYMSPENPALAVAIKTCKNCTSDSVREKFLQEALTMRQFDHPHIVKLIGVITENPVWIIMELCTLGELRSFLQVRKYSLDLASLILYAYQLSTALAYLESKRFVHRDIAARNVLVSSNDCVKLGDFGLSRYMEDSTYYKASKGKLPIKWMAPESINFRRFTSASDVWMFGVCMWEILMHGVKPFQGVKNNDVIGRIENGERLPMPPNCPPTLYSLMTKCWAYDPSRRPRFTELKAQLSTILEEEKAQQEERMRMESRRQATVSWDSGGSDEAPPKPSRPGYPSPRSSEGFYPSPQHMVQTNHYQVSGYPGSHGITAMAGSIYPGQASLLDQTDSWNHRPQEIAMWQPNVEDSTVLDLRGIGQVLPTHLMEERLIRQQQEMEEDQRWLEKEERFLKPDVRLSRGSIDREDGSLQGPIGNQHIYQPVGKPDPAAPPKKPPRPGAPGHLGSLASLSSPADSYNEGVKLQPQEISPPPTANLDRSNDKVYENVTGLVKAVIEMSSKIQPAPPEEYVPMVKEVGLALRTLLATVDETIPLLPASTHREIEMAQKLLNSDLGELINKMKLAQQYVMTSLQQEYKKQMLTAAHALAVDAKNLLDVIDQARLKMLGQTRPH
Follistatin (Homo sapiens), sequence (P19883 whole entry, looked up): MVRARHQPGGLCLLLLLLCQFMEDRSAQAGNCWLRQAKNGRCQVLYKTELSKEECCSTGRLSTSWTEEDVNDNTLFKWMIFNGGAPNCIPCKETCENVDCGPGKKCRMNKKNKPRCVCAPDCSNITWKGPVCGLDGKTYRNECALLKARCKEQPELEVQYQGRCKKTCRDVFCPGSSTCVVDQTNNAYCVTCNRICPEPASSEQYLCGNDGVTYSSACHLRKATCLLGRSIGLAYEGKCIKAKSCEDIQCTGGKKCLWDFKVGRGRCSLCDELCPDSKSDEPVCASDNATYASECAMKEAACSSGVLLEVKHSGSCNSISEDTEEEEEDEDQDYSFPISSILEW

As for `COc1ccc([Si](C)(C)[C@H]2[C@H](CC(=O)N(CCO)Cc3ccccc3)O[C@@]3(C(=O)N(Cc4cccc(N5CCOC5=O)c4)c4ccccc43)[C@@H]2C)cc1`, the composite z-score in [1] came out at 1.65; in [2], 0.922; in [3] it was 0.647; in assay [4] it was 0.206; in assay [5], 1.06; in assay [6], 0.494. Moreover, the composite z-score was 0.857 with Lefty1; 0.321 in [8]; -0.031 in [10]; 0.0212 in assay [15]; -0.0523 in assay [16]; 0.898 with Torsin-1A (Homo sapiens) [17]. In addition, the composite z-score was found to be 0.931 with Torsin-1A (Homo sapiens) [18] and 1.22 in [19]. Further, the z-score is -0.791 in assay [7]; 0.271 (inactive) in assay [9]; -4.86 (inactive) in assay [11]; -0.388 (inactive) in assay [12]; 1.27 (inactive) in assay [13]; -0.863 (inactive) in assay [14].

For the molecule `CN1C(=O)C2C=CC(C(O)C#Cc3ccccc3)N(Nc3ccccc3)C2C1=O` (stereo not given), the composite z-score in [1] amounted to 0.974; in [2], 1.24; in assay [3], 0.884; in assay [4], 0.985; in assay [5], 1.18; in assay [6], 0.101. For the same molecule, the composite z-score in the assay on Lefty1 is 0.473; in assay [8], 1.24; in [10] it was 0.399; in [15], 1.38; in assay [16], 0.153; in the assay with Torsin-1A (Homo sapiens) [17], 0.663. Moreover, the composite z-score in the assay with Torsin-1A (Homo sapiens) [18] is 0.889; in assay [19] it was 0.592. Also, the z-score in assay [7] is 1.11; in [9], -1.21 (inactive); in assay [11] it was 0.254 (inactive); in assay [12], -0.141 (inactive); in [13], -0.515 (inactive); in assay [14], 0.526 (inactive).

As for `C=CCC(OC(C)=O)[C@@H]1[C@@H](N(Cc2ccc(-c3cccc(C(F)(F)F)c3)o2)C(=O)c2ccc(-c3ccccc3)cc2)c2cc(OCCCO)ccc2N1C(=O)c1ccc2ccccc2n1` (stereo not given in full), the composite z-score in [1] was 0.445; in assay [2], -0.507; in assay [3] it was 0.0509; in [4], 0.401; in [5] it was 0.772; in assay [6] it was -0.0036. Also, the composite z-score in the assay on Lefty1 was 0.149; in assay [8], -0.0763; in [10] it was -0.0222; in assay [15], 0.0257; in assay [16], -0.0762; with Torsin-1A (Homo sapiens) [17], -0.48. For the same molecule, the figures for the composite z-score (with Torsin-1A (Homo sapiens) [18]; in [19]) were -0.0764 and 0.406, respectively. For the same molecule, the z-score in assay [7] is 0.404; in assay [9], 0.141 (inactive); in [11], 0.0285 (inactive); in assay [12], -0.171 (inactive); in [13] it was 0.222 (inactive); in [14] it was 0.53 (inactive).

Consider `[N-]=[N+]=Nc1ccccc1C[C@]1(C(=O)N2CCOCC2)N=C(c2ccc(OCCCO)cc2)O[C@H]1c1ccccc1`, for which the composite z-score in assay [1] stood at 2.06; in assay [2], 1.21; in assay [3] it was 0.3; in assay [4], 0.905; in assay [5], 1.42; in assay [6] it was 1.81. Moreover, the composite z-score in the assay with Lefty1 was 0.435; in assay [8] it was 1.2; in assay [10], 1.01; in assay [15] it was 0.65; in assay [16], -0.0279; with Torsin-1A (Homo sapiens) [17] it was 1.14. The composite z-score with Torsin-1A (Homo sapiens) [18] stood at 0.272; in assay [19] it was 0.276. Further, the z-score in [7] is 2.81; in assay [9], -2.31 (inactive); in assay [11], -3.57 (inactive); in assay [12] it was 0.567 (inactive); in assay [13], 0.204 (inactive); in [14] it was -0.0807 (inactive).

Take `COC(=O)[C@@]1(Cc2ccccc2)[C@H]2c3cc(C(=O)N(C)C)n(CCN4CNCC4=O)c3C[C@H]2CN1C(=O)c1ccccc1`: the composite z-score in assay [1] is 3.19; in assay [2] it was 0.644; in assay [3] it was -0.619; in assay [4], -1.2; in [5], -0.64; in assay [6], -0.8. Moreover, the composite z-score in the assay on Lefty1 was -2.13; in assay [8], 1.45; in assay [10], 0.569; in assay [15], 1.54; in assay [16], 1.28; in the assay with Torsin-1A (Homo sapiens) [17], 3.83. In addition, the values for the composite z-score (in the assay with Torsin-1A (Homo sapiens) [18]; in assay [19]) were 4.06 and -1.85, respectively. Further, the z-score in [7] was 0.697; in assay [9], 0.394 (inactive); in [11], 0.106 (inactive); in assay [12], -0.505 (inactive); in assay [13], 0.0007 (inactive); in assay [14], 0.547 (inactive).
